# Data from the supplement of paper PMC8728848.
# The entries come from a sample that favours the strongest signals as a whole.
# B1: B3GalT2 (Rattus norvegicus) (protein)
# chain: LMLQWRRRHCCFAKMSWNAKRSLFRTHLMGVLSLVFLFAMFLFFNHHDWLPGRPGFKENPVTYTFRGFRSTKTETNQSSLRNIWKEVVPQTLRPQTATNSNNTELSPQGVTGLENTLSANGSIYNEKGTGHPNSYHFKYIINEPEKCQEKSPFLILLIAAEPGQIEARRAIRQTWGNETLAPGIQITRIFLLGISIKLNGYLQHAIQEESIQYHDIIQQEYLDTYYNLTIKTLMGMNWVATYCPHTPYVMKTDSDMFVNTEYLIHKLLKPDLPPRHNYFTGYLMRGYAPNRNKDSKWYMPPDLYPSERYPVFCSGTGYVFSGDLAEKIFKVSLGIRRLHLEDVYVGICLAKLRVDPVPPPNEFVFNHWRVSYSSCKYSHLITSHQFQPSELIKYWNHLQQNKHNACVNAAKEKAGRYRHRKLH
# Columns and labels:
# Experiment in all cases: glycan array binding signal (z-score within array); higher = stronger binding
# Conditions in all cases: glycan notation: IUPAC condensed, linker removed
# Fuc(a1-2)Gal(b1-3)GlcNAc = biological target: Fuc(a1-2)Gal(b1-3)GlcNAc
# How it was run: (§1)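 Negative Z-scores can be read as non-binding. The Z-score is calculated within each array and then averaged across arrays of one protein sequence at different concentrations or buffers and across linkers. Arrays, 3228 in all, were curated from the Consortium for Functional Glycomics database and kept only where the protein sequence was available.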
# [1] = biological target: Fuc(a1-2)Gal(b1-3)GlcNAc6S
# How it was run: as §1
# Fuc(a1-2)Gal(b1-4)Glc = biological target: Fuc(a1-2)Gal(b1-4)Glc
# How it was run: as §1
# [2] = biological target: Fuc(a1-2)Gal(b1-4)GlcNAc(b1-3)GalNAc
# How it was run: as §1
# [3] = biological target: Fuc(a1-2)Gal(b1-4)[Fuc(a1-3)]GlcNAc(b1-2)[Fuc(a1-2)Gal(b1-4)[Fuc(a1-3)]GlcNAc(b1-4)]Man(a1-3)[Fuc(a1-2)Gal(b1-4)[Fuc(a1-3)]GlcNAc(b1-2)Man(a1-6)]Man(b1-4)GlcNAc(b1-4)GlcNAc
# How it was run: as §1
# [4] = biological target: Fuc(a1-2)Gal6S(b1-3)GlcNAc
# How it was run: as §1
# [5] = biological target: Fuc(a1-2)[GalNAc(a1-3)]Gal(b1-3)GlcNAc(b1-2)Man(a1-3)[Fuc(a1-2)[GalNAc(a1-3)]Gal(b1-3)GlcNAc(b1-2)Man(a1-6)]Man(b1-4)GlcNAc(b1-4)GlcNAc
# How it was run: as §1
# [6] = biological target: Fuc(a1-2)[GalNAc(b1-3)]Gal
# How it was run: as §1
# [7] = biological target: Fuc(a1-3)[Gal(b1-4)]GlcNAc(b1-3)Gal(b1-4)[Fuc(a1-3)]GlcNAc(b1-3)Gal(b1-4)[Fuc(a1-3)]GlcNAc
# How it was run: as §1
# [8] = biological target: Fuc(a1-3)[Gal3S(b1-4)]Glc
# How it was run: as §1
# [9] = biological target: Fuc(a1-3)[GalNAc(b1-4)]GlcNAc6S
# How it was run: as §1
# [10] = biological target: Gal(a1-3)Gal(b1-4)GlcNAc(b1-2)Man
# How it was run: as §1
# [11] = biological target: Gal(a1-3)[Gal(a1-4)]Gal(b1-4)GlcNAc
# How it was run: as §1
# [12] = biological target: Gal(b1-3)GalNAc(a1-3)[Fuc(a1-2)]Gal(b1-4)Glc
# How it was run: as §1
# [13] = biological target: Gal(b1-3)GlcNAc(b1-2)Man(a1-3)[Gal(b1-3)GlcNAc(b1-2)Man(a1-6)]Man(b1-4)GlcNAc(b1-4)[Fuc(a1-6)]GlcNAc
# How it was run: as §1
# [14] = biological target: Gal(b1-3)GlcNAc(b1-2)Man(a1-3)[GlcNAc(b1-4)][Gal(b1-3)GlcNAc(b1-2)Man(a1-6)]Man(b1-4)GlcNAc(b1-4)GlcNAc
# How it was run: as §1
# [15] = biological target: Gal(b1-3)GlcNAc(b1-3)Gal(b1-4)GlcNAc(b1-3)Gal(b1-4)GlcNAc(b1-2)[Gal(b1-3)GlcNAc(b1-3)Gal(b1-4)GlcNAc(b1-3)Gal(b1-4)GlcNAc(b1-6)]Man(a1-6)[Gal(b1-3)GlcNAc(b1-3)Gal(b1-4)GlcNAc(b1-3)Gal(b1-4)GlcNAc(b1-2)Man(a1-3)]Man(b1-4)GlcNAc(b1-4)[Fuc(a1-6)]GlcNAc
# How it was run: as §1
# [16] = biological target: Gal(b1-3)GlcNAc(b1-3)GalNAc
# How it was run: as §1
# [17] = biological target: Gal(b1-3)GlcNAc(b1-6)[Gal(b1-3)]GalNAc
# How it was run: as §1
# [18] = biological target: Gal(b1-4)GlcNAc(b1-2)Man(a1-3)[Gal(b1-4)GlcNAc(b1-2)Man(a1-6)]Man(b1-4)GlcNAc(b1-4)GlcNAc
# How it was run: as §1
# [19] = biological target: Gal(b1-4)GlcNAc(b1-2)Man(a1-3)[GlcNAc(b1-2)Man(a1-6)]Man(b1-4)GlcNAc(b1-4)GlcNAc
# How it was run: as §1
# [20] = biological target: Gal(b1-4)GlcNAc(b1-3)Gal(b1-4)GlcNAc
# How it was run: as §1
# Gal3S(b1-3)GalNAc = biological target: Gal3S(b1-3)GalNAc
# How it was run: as §1
# Gal6S(b1-3)GlcNAc = biological target: Gal6S(b1-3)GlcNAc
# How it was run: as §1
# Gal6S(b1-4)GlcNAc = biological target: Gal6S(b1-4)GlcNAc
# How it was run: as §1
# GalNAc(a1-3)GalNAc = biological target: GalNAc(a1-3)GalNAc
# How it was run: as §1
# [21] = biological target: GalNAc(a1-3)GalNAc(b1-3)Gal(a1-4)Gal(b1-4)Glc
# How it was run: as §1
# [22] = biological target: GalNAc(b1-3)Gal(a1-4)Gal(b1-4)GlcNAc(b1-3)Gal(b1-4)Glc
# How it was run: as §1
# [23] = biological target: GlcNAc(b1-3)Gal(b1-4)GlcNAc(b1-2)Man(a1-3)[GlcNAc(b1-3)Gal(b1-4)GlcNAc(b1-2)Man(a1-6)]Man(b1-4)GlcNAc(b1-4)GlcNAc
# How it was run: as §1
# [24] = biological target: GlcNAc(b1-3)Gal(b1-4)GlcNAc(b1-3)Gal(b1-4)GlcNAc(b1-3)Gal(b1-4)GlcNAc(b1-3)Gal(b1-4)GlcNAc(b1-2)[GlcNAc(b1-3)Gal(b1-4)GlcNAc(b1-3)Gal(b1-4)GlcNAc(b1-3)Gal(b1-4)GlcNAc(b1-3)Gal(b1-4)GlcNAc(b1-6)]Man(a1-6)[GlcNAc(b1-3)Gal(b1-4)GlcNAc(b1-3)Gal(b1-4)GlcNAc(b1-3)Gal(b1-4)GlcNAc(b1-3)Gal(b1-4)GlcNAc(b1-2)Man(a1-3)]Man(b1-4)GlcNAc(b1-4)[Fuc(a1-6)]GlcNAc
# How it was run: as §1
# Kdn(a2-3)Gal(b1-4)GlcNAc = biological target: Kdn(a2-3)Gal(b1-4)GlcNAc
# How it was run: as §1
# Man(a1-2)Man(a1-3)Man = biological target: Man(a1-2)Man(a1-3)Man
# How it was run: as §1
# [25] = biological target: Man(a1-2)Man(a1-3)[Man(a1-2)Man(a1-6)]Man(a1-6)[Man(a1-2)Man(a1-2)Man(a1-3)]Man(b1-4)GlcNAc(b1-4)GlcNAc
# How it was run: as §1
# [26] = biological target: Neu5Ac(a2-3)Gal(b1-3)GalNAc(b1-3)Gal(a1-4)Gal(b1-4)Glc
# How it was run: as §1
# [27] = biological target: Neu5Ac(a2-3)Gal(b1-4)GlcNAc
# How it was run: as §1
# [28] = biological target: Neu5Ac(a2-3)Gal(b1-4)GlcNAc(b1-2)Man(a1-3)[GlcNAc(b1-4)][Neu5Ac(a2-3)Gal(b1-4)GlcNAc(b1-2)Man(a1-6)]Man(b1-4)GlcNAc(b1-4)GlcNAc
# How it was run: as §1
# [29] = biological target: Neu5Ac(a2-3)Gal(b1-4)GlcNAc(b1-2)Man(a1-3)[Neu5Ac(a2-3)Gal(b1-4)GlcNAc(b1-2)Man(a1-6)]Man(b1-4)GlcNAc(b1-4)GlcNAc
# How it was run: as §1
# [30] = biological target: Neu5Ac(a2-3)Gal(b1-4)[Fuc(a1-3)]GlcNAc6S
# How it was run: as §1
# Neu5Ac(a2-3)GalNAc = biological target: Neu5Ac(a2-3)GalNAc
# How it was run: as §1
# Neu5Ac(a2-6)Gal = biological target: Neu5Ac(a2-6)Gal
# How it was run: as §1
# [31] = biological target: Neu5Ac(a2-6)Gal(b1-4)GlcNAc(b1-2)Man(a1-6)[Man(a1-3)]Man(b1-4)GlcNAc(b1-4)GlcNAc
# How it was run: as §1
# [32] = biological target: Neu5Ac(a2-6)Gal(b1-4)GlcNAc(b1-2)[Neu5Ac(a2-6)Gal(b1-4)GlcNAc(b1-4)]Man(a1-3)[GlcNAc(b1-4)][Neu5Ac(a2-6)Gal(b1-4)GlcNAc(b1-2)[Neu5Ac(a2-6)Gal(b1-4)GlcNAc(b1-6)]Man(a1-6)]Man(b1-4)GlcNAc(b1-4)GlcNAc
# How it was run: as §1
# [33] = biological target: Neu5Ac(a2-6)Gal(b1-4)GlcNAc(b1-2)[Neu5Ac(a2-6)Gal(b1-4)GlcNAc(b1-4)]Man(a1-3)[GlcNAc(b1-4)][Neu5Ac(a2-6)Gal(b1-4)GlcNAc(b1-4)Man(a1-6)]Man(b1-4)GlcNAc(b1-4)GlcNAc
# How it was run: as §1
# [34] = biological target: Neu5Ac(a2-6)Gal(b1-4)GlcNAc(b1-3)Gal(b1-4)GlcNAc(b1-3)Gal(b1-4)GlcNAc(b1-2)Man(a1-3)[Neu5Ac(a2-6)Gal(b1-4)GlcNAc(b1-3)Gal(b1-4)GlcNAc(b1-3)Gal(b1-4)GlcNAc(b1-2)Man(a1-6)]GalNAc
# How it was run: as §1
# [35] = biological target: Neu5Ac(a2-6)Gal(b1-4)GlcNAc(b1-3)[Neu5Ac(a2-6)Gal(b1-4)GlcNAc(b1-6)]GalNAc
# How it was run: as §1
# [36] = biological target: Neu5Gc(a2-3)Gal(b1-4)[Fuc(a1-3)]GlcNAc
# How it was run: as §1
binder,measurement,setting,value
B1,glycan array binding signal (z-score),Fuc(a1-2)Gal(b1-3)GlcNAc,0.359
same,glycan array binding signal (z-score),[1],-0.012
same,glycan array binding signal (z-score),Fuc(a1-2)Gal(b1-4)Glc,-0.322
same,glycan array binding signal (z-score),[2],0.324
same,glycan array binding signal (z-score),[3],-0.914
same,glycan array binding signal (z-score),[4],0.207
same,glycan array binding signal (z-score),[5],-0.832
same,glycan array binding signal (z-score),[6],3.23
same,glycan array binding signal (z-score),[7],-0.328
same,glycan array binding signal (z-score),[8],0.499
same,glycan array binding signal (z-score),[9],2.41
same,glycan array binding signal (z-score),[10],-0.684
same,glycan array binding signal (z-score),[11],0.28
same,glycan array binding signal (z-score),[12],-0.035
same,glycan array binding signal (z-score),[13],-0.68
same,glycan array binding signal (z-score),[14],-0.55
same,glycan array binding signal (z-score),[15],2.97
same,glycan array binding signal (z-score),[16],0.129
same,glycan array binding signal (z-score),[17],0.217
same,glycan array binding signal (z-score),[18],-0.8
same,glycan array binding signal (z-score),[19],-0.763
same,glycan array binding signal (z-score),[20],0.439
same,glycan array binding signal (z-score),Gal3S(b1-3)GalNAc,0.283
same,glycan array binding signal (z-score),Gal6S(b1-3)GlcNAc,2.69
same,glycan array binding signal (z-score),Gal6S(b1-4)GlcNAc,-0.022
same,glycan array binding signal (z-score),GalNAc(a1-3)GalNAc,-0.798
same,glycan array binding signal (z-score),[21],-0.606
same,glycan array binding signal (z-score),[22],-0.596
same,glycan array binding signal (z-score),[23],-0.524
same,glycan array binding signal (z-score),[24],-1.04
same,glycan array binding signal (z-score),Kdn(a2-3)Gal(b1-4)GlcNAc,2.76
same,glycan array binding signal (z-score),Man(a1-2)Man(a1-3)Man,0.139
same,glycan array binding signal (z-score),[25],-0.337
same,glycan array binding signal (z-score),[26],-0.318
same,glycan array binding signal (z-score),[27],1.9
same,glycan array binding signal (z-score),[28],0.483
same,glycan array binding signal (z-score),[29],1.88
same,glycan array binding signal (z-score),[30],0.576
same,glycan array binding signal (z-score),Neu5Ac(a2-3)GalNAc,2.8
same,glycan array binding signal (z-score),Neu5Ac(a2-6)Gal,2.53
same,glycan array binding signal (z-score),[31],0.005
same,glycan array binding signal (z-score),[32],2.01
same,glycan array binding signal (z-score),[33],1.82
same,glycan array binding signal (z-score),[34],2.1
same,glycan array binding signal (z-score),[35],-1.14
same,glycan array binding signal (z-score),[36],-0.164
